Bioassay records (PubChem BioAssay)
JMJD2A Tudor inh = blocks the human JMJD2A Tudor domain | AlphaScreen JMJD2A-Tudor / H3K4me3 peptide binding | Potency, µM (top dose mostly 114 µM), usual class: inhibitors | hit rate 4.4% among 390,000 | AID 504339; also: nearly all actives have a fitted effect of over 50% in size
Target sequence (O75164 whole entry, looked up, the tested form may be a part): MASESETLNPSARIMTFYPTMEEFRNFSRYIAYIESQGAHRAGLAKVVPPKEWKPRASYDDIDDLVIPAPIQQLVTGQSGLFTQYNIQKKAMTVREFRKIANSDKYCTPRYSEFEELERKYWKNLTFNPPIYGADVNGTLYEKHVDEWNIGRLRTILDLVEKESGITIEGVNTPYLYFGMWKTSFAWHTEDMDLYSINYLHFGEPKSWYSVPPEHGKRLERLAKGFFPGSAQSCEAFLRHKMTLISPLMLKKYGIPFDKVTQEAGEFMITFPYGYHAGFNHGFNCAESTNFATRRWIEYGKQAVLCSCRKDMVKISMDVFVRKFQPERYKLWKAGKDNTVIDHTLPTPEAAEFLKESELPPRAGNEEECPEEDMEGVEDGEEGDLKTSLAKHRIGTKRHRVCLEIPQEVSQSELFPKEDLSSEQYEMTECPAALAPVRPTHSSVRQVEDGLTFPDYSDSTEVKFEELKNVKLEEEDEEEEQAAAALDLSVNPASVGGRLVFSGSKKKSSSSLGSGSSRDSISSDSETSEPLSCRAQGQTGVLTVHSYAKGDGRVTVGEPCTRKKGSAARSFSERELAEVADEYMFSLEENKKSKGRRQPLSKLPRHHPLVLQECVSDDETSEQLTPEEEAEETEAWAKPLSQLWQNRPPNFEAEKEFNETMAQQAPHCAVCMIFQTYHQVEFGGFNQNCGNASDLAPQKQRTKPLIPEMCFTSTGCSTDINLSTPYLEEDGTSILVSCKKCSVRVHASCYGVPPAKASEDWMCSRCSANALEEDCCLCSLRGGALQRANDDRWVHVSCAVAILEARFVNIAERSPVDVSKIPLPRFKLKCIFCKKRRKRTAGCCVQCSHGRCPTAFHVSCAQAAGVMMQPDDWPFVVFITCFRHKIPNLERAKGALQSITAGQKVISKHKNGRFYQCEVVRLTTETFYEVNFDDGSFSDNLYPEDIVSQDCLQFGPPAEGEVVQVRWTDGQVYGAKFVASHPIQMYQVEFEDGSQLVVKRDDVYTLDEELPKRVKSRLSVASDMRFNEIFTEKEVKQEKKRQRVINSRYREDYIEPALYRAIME
G9a inh = blocks human histone lysine methyltransferase G9a; Q96KQ7; G9a H3K9 monomethylation, AlphaScreen, 2 h; Potency, µM (titrated, usually from 102 µM), actives largely listed as inhibitors; hit rate 8.8% among 350,000; AID 504332; also: nearly all actives have a fitted effect of over 75% in size
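Readings reflect AlphaScreen signal from monomethyl-H3K9 antibody detection. HMT at 20 nM; substrate b-H3K9 500 nM; cofactor SAM 20 uM; 2 h RT reaction; compounds tested as titrations in qHTS with 15 min preincubation.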
L3MBTL1 block = L3MBTL1 (human) inhibition. Q9Y468. AlphaScreen L3MBTL1–H3K9me1 peptide binding. Potency, µM (series often up to 57.1 µM), hits mostly inhibitors. hit rate 0.66% among 230,000. AID 485360; also: nearly all actives have a fitted effect of over 60% in size
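L3MBTL1 (50 nM) pre-complexed 30 min with biotinylated H3(1-15)K9me1 peptide (75 nM), then compounds added for 30 min at room temperature; AlphaScreen streptavidin donor/nickel chelate acceptor beads (10 ug/mL final) read after 30 min dark incubation.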
Sfp inh = inhibitors of Bacillus subtilis Sfp phosphopantetheinyl transferase. Biochemical Sfp PPTase activity, qHTS. Potency, µM, most hits filed as inhibitors. hit rate 3.5% among 310,000;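 also: the enzyme is Sfp with the accession as filed and its product quenches rhodamine fluorescence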
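After 15 min at room temperature with compound, 15 nM Sfp received 5 uM rhodamine-CoA plus 12.5 uM BHQ-2-ybbR (50 mM Hepes pH 7.6, 10 mM MgCl2). Rate came from the fluorescence difference over 30 min, ex 525/em 598 nm.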
HP1b chromo inh = inhibitors of HP1-beta chromodomain binding to methylated histone tails; P83916; AlphaScreen HP1-beta / biotin-H3K9me3 peptide binding; Potency, µM (doses to about 114 µM), most hits filed as inhibitors; hit rate 0.56% among 390,000; AID 540317; also: nearly all actives have a fitted effect of over 70% in size
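HP1-beta protein (50 nM final) preincubated 30 min at room temperature with biotinylated H3(1-18)K9me3 peptide (50 nM) in PBS pH 7.4, 0.01% Tween-20, then compound added for 30 min. AlphaScreen streptavidin donor/nickel chelate acceptor beads (10 ug/mL final), 30 min dark, luminescence read.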
BAZ2B block = inhibitors of human BAZ2B bromodomain; AlphaScreen BAZ2B-H3K14Ac peptide displacement; AID 504333; Q9UIF8; Potency, µM (highest dose often 114 µM), most hits filed as inhibitors; hit rate 4.4% among 360,000; also: nearly all actives have a fitted effect of over 60% in size
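AlphaScreen luminescence quantifies BAZ2B engagement of H3K14Ac peptide; the protein and biotinylated peptide are both at 50 nM final, buffer PBS pH 7.4 with 0.01% Tween-20, all steps at room temperature.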
A number is an active result; [ ] = remark or other dose. Shown are actives, neighbours in structure and some others; about 12% of the full set was active somewhere. Calls follow the shape of the dose curve; as a rule, active = well fitted curve in the direction sought with a large enough effect; inconclusive = small, poorly fitted or top-dose-only effect, or another doubt; inactive = no such curve, though single readings can be large; an effect the other way counts as inactive or inconclusive.

Results for Cc1ccccc1Nc1nc(-c2sc(NC(=O)c3ccccc3)nc2C)cs1 ?
G9a inh: 35µM; L3MBTL1 block: inactive; Sfp inh: 25µM; BAZ2B block: inconclusive

What do the screens show for `Cc1cccc(-n2c(C)n[nH]c2=S)c1`?
JMJD2A Tudor inh: 10µM; G9a inh: inconclusive; L3MBTL1 block: inactive; Sfp inh: inactive; HP1b chromo inh: inactive; BAZ2B block: inconclusive

How did NS(=O)(=O)c1ccc(NNC(=O)c2cccs2)cc1 do in these assays?
JMJD2A Tudor inh: inactive; G9a inh: 10µM; Sfp inh: inconclusive; HP1b chromo inh: inactive; BAZ2B block: inactive

Results for CCc1ccc(NC(=O)Cc2c(C(=O)O)n(C)c3ccccc23)cc1 ?
JMJD2A Tudor inh: inactive; G9a inh: inconclusive; Sfp inh: inactive; HP1b chromo inh: inactive; BAZ2B block: 28µM

How did CO[C@@H]1COC(=O)C/C=C\[C@@H](C)COC(=O)[C@H](COCc2ccccc2)NC(=O)C/C=C\[C@H]1C do in these assays?
Sfp inh: inactive

How did Cc1cccc(C(=O)Nc2ccccc2OCc2cc(=O)n3ccccc3n2)c1 do in these assays?
JMJD2A Tudor inh: inactive; G9a inh: inactive; HP1b chromo inh: inactive; BAZ2B block: inactive

Results for COc1ccc(N=Cc2c(O)n(-c3ccc(OC)cc3)c(=O)c3ccccc23)cc1 ?
JMJD2A Tudor inh: inactive; G9a inh: inactive; Sfp inh: inactive; HP1b chromo inh: inactive; BAZ2B block: inactive

Results for COc1ccc(/C=C/c2n[nH]c(=O)c(C#N)c2C)cc1 ?
JMJD2A Tudor inh: inactive; G9a inh: 45µM; Sfp inh: inactive; HP1b chromo inh: inactive; BAZ2B block: inactive

Results for CC1CCN(CCCCOc2ccc([N+](=O)[O-])cc2)CC1 ?
JMJD2A Tudor inh: 79µM; G9a inh: 11µM; L3MBTL1 block: inactive; Sfp inh: inactive; HP1b chromo inh: inactive; BAZ2B block: inactive

What do the screens show for `CCn1c(=O)cc(OCC(=O)NCc2ccc(F)cc2Cl)c2ccccc21`?
JMJD2A Tudor inh: inactive; G9a inh: inactive; HP1b chromo inh: inactive; BAZ2B block: inactive

Results for CCc1c2c(nc3cccc(C(C)C)c13)-c1cccc(=O)n1C2 ?
Sfp inh: inactive

What do the screens show for `CCCCC1=CC2=C(c3ccco3)C(=O)C(C)(OC(=O)c3ccc(OC)cc3)C(=O)C2=CN1CCc1c[nH]c2ccccc12` (configuration not stated)?
Sfp inh: inactive

What do the screens show for `COc1ccc(-c2oc3cccnc3c2C#CC2(O)CCCCC2)cc1`?
JMJD2A Tudor inh: inactive; G9a inh: 28µM; L3MBTL1 block: inactive; Sfp inh: 79µM; HP1b chromo inh: inactive; BAZ2B block: inactive

What do the screens show for `COc1ccc(-c2cc(C(F)(F)F)n3nc(C(=O)Nc4cccc(Cl)c4Cl)cc3n2)cc1OC`?
JMJD2A Tudor inh: inactive; G9a inh: inconclusive; HP1b chromo inh: inactive; BAZ2B block: inactive

What do the screens show for `Cc1c(C(=O)N2CCCC2)oc2c1-c1[nH]ncc1CC2`?
JMJD2A Tudor inh: inactive; G9a inh: 50µM; L3MBTL1 block: inactive; Sfp inh: inconclusive; HP1b chromo inh: inactive; BAZ2B block: inactive

What do the screens show for `Cc1[nH]n(-c2ccccc2)c(=O)c1/C=N/n1c(C)nc2ccccc2c1=O`?
JMJD2A Tudor inh: inactive; G9a inh: 3.16µM; L3MBTL1 block: inactive; Sfp inh: inactive; HP1b chromo inh: inactive; BAZ2B block: inactive

How did Cc1ccc(-c2nc3ccccc3c(=O)n2-c2c(C)n(C)n(-c3ccccc3)c2=O)cc1 do in these assays?
JMJD2A Tudor inh: inactive; L3MBTL1 block: inactive; Sfp inh: inactive; HP1b chromo inh: inactive; BAZ2B block: inactive

How did Cc1ccc(S(=O)(=O)N2CCN3CCCC3C2)cc1 (configuration not stated) do in these assays?
JMJD2A Tudor inh: inactive; G9a inh: inactive; L3MBTL1 block: inactive; Sfp inh: inactive; HP1b chromo inh: inactive; BAZ2B block: inactive

How did CCc1nnc(SCc2ccc(F)cc2Cl)c2cc3sc(C)cc3n12 do in these assays?
JMJD2A Tudor inh: 89.1µM; G9a inh: inactive; HP1b chromo inh: inactive; BAZ2B block: inactive

What do the screens show for `OCc1cn(-c2ccccc2)nc1-c1cc2ccccc2o1`?
JMJD2A Tudor inh: inactive; L3MBTL1 block: inactive; Sfp inh: 56.2µM; HP1b chromo inh: inactive; BAZ2B block: inactive

How did COc1cc(NC(=O)c2sc3nc4n(c(=O)c3c2C)CCCCC4)cc(OC)c1OC do in these assays?
JMJD2A Tudor inh: inactive; G9a inh: inactive; HP1b chromo inh: inactive; BAZ2B block: inactive

Results for C/C(=N\NC(N)=O)c1ccc(-n2ccnc2)cc1 ?
JMJD2A Tudor inh: inactive; G9a inh: inactive[12.7 µM]; L3MBTL1 block: inactive; Sfp inh: inactive; HP1b chromo inh: inactive; BAZ2B block: inactive

What do the screens show for `CCOCCc1nn2c(=O)cc(COC(=O)c3ccccc3NC(=O)C3CCCCC3)nc2s1`?
JMJD2A Tudor inh: inactive; G9a inh: inactive[12.7 µM]; HP1b chromo inh: inactive; BAZ2B block: inactive

How did COc1ccc2c(c1)Cc1sc(NC(=O)c3cccc(Br)c3)nc1-2 do in these assays?
JMJD2A Tudor inh: inactive; G9a inh: inactive; HP1b chromo inh: inactive; BAZ2B block: inactive

What do the screens show for `O=C(Nc1cnc(N2CCN(c3ccccc3)CC2)c(C(=O)O)c1)c1cccs1`?
JMJD2A Tudor inh: 79.4µM; G9a inh: inconclusive; HP1b chromo inh: inactive; BAZ2B block: 50.1µM

Results for O=C(CSc1nnc(CNc2ccc(F)cc2)n1Cc1ccco1)NC1CC1 ?
JMJD2A Tudor inh: inactive; G9a inh: inconclusive; L3MBTL1 block: inactive; Sfp inh: 56µM; HP1b chromo inh: inactive; BAZ2B block: inactive

What do the screens show for `C=CCN1c2ccccc2[C@]23C[C@@H](C(=O)OC)N(S(=O)(=O)c4ccc(C)cc4)C2=NC(C(=O)OC)=C(C(=O)OC)[C@H]13`?
Sfp inh: inactive

Results for COc1ccc(C2=C(C(C)=O)Sc3nnc(-c4ccc(Cl)cc4)n3N2C(C)=O)cc1OC ?
JMJD2A Tudor inh: inactive; G9a inh: inactive; HP1b chromo inh: inactive; BAZ2B block: inactive

Results for CCN(C(=O)Cn1nc(Cc2cccnc2)c2ccccc2c1=O)c1cc(C)ccc1C ?
JMJD2A Tudor inh: inactive; G9a inh: inactive; HP1b chromo inh: inactive; BAZ2B block: inactive

How did COC(=O)NC(CC(C)=O)c1ccc(F)cc1 (configuration not stated) do in these assays?
Sfp inh: inactive
